Six1-Eya2 blk = qHTS Assay for Inhibitors of the Six1/Eya2 Interaction | hit rate 0.56% among 360,000 | activity change, % (no concentration beside the values) | Homeobox protein SIX1 (Homo sapiens) + Protein phosphatase EYA2 (Homo sapiens), … | AlphaScreen GST-Six1/His-Eya2 binding, biochemical; active compounds read low | AID 651725, 2012; in the data active = activity change below about -65%; inconclusive = mostly about -30% to -63%
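Six1/Eya2 binding was read as AlphaScreen signal after compounds were pinned into GST-Six1 plus His-tagged Eya2 (5X stock 250/500 nM) in pH 8.0 Tris/NaCl/TCEP buffer, beads added, then incubated 1 h, 37 C, dark.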
TDP1 cell noCPT = qHTS for Inhibitors of human tyrosyl-DNA phosphodiesterase 1 (TDP1): qHTS in cells in absence of CPT. DT40 Tdp1-/- hTDP1 cells, no CPT, ATP luminescence, 48 h. Potency, µM (doses to about 46.2 µM), for the others: at the highest dose activity change, negative = growth inhibition, usual class: inhibitors. hit rate 15% among 420,000; also: potency is read from the fitted curve at half-maximal effect; nearly all actives have a fitted effect of over 55% in size
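Seeded 400 DT40-hTDP1 cells/well (vehicle DMSO, no 20 nM CPT); pinned compounds; ≥48 hr at 37 °C; CellTiter-Glo luminescence as viability measure.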
TDP1 block = qHTS Assay for Inhibitors of Tyrosyl-DNA Phosphodiesterase (TDP1) | Tyrosyl-DNA phosphodiesterase 1 (Homo sapiens), Q9NUW8 | recombinant TDP1, AlphaScreen DNA substrate cleavage | Potency, µM (titrated, usually from 130 µM), for inactives: top-dose activity change, negative = inhibition, actives largely listed as inhibitors | hit rate 0.28% among 350,000 | AID 485290, 2010; also: potency is read from the fitted curve at half-maximal effect; nearly all actives have a fitted effect of over 40% in size
Target sequence (Q9NUW8 whole entry, looked up): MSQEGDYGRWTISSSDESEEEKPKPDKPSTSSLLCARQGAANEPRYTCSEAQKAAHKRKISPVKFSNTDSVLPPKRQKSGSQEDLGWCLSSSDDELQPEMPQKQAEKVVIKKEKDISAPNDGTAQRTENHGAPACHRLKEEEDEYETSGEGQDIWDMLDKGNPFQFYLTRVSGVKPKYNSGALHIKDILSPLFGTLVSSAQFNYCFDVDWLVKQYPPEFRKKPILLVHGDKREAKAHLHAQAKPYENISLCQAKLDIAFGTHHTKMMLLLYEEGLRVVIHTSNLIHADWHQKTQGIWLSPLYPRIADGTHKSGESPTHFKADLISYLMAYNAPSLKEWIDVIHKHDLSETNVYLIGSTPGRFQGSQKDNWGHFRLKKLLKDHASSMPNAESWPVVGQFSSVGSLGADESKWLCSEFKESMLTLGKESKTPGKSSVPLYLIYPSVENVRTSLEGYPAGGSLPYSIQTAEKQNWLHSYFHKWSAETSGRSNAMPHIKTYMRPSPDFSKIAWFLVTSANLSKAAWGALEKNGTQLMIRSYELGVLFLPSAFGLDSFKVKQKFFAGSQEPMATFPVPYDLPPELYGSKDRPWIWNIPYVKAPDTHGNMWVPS
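Compounds were preincubated with Tdp1 (1 nM final) for 15 min at room temperature before substrate (15 nM final) started a 5 min reaction; beads (10 ug/ml final) were then added for 10 min before AlphaScreen detection.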
TDP1 cell CPT = qHTS for Inhibitors of human tyrosyl-DNA phosphodiesterase 1 (TDP1): qHTS in cells in presence of CPT. Potency, µM (highest dose often 46.2 µM), inactives show top-dose activity change, negative = growth inhibition, hits mostly inhibitors. hit rate 12% among 420,000. chicken DT40 Tdp1-/-;hTDP1 cells + 20 nM CPT, ATP luminescence, 48 h; also: potency is read from the fitted curve at half-maximal effect; nearly all actives have a fitted effect of over 55% in size
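Chicken DT40 Tdp1-/- cells stably complemented with human TDP1 were seeded at 400 cells/well in medium containing 20 nM camptothecin, exposed to pin-transferred compounds, and grown at 37 °C for at least 48 hr. Viability was read as ATP luminescence.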
CtBP-E1A blk = qHTS Assay for Inhibitors of the CtBP/E1A Interaction. CtBP / adenovirus E1A interaction (AlphaScreen). AlphaScreen GST-E1A/His-CtBP binding, 1536-well; active compounds read low. activity change, % (concentration not given with the values). hit rate 0.49% among 340,000. AID 651724, 2012; in the data active = activity change below about -65%; inconclusive = mostly about -30% to -63%
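GST-E1A and His-tagged CtBP (125 nM each as 5X stock) were preincubated with pin-transferred compound for 2 h at 37 °C in the dark, then glutathione donor and nickel acceptor beads were added for 1 h before AlphaScreen reading.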
IL-1B inflam inh = qHTS for Inhibitors of Inflammasome Signaling: IL-1-beta AlphaLISA Primary Screen; THP-1 LPS/ATP IL-1B secretion, AlphaLISA, 16 h; active compounds read low; activity change, % at 57.5 µM; hit rate 4.7% among 360,000; AID 743279, 2014; in the data active = activity change below about -50%; inconclusive = mostly about -30% to -49%
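Secreted IL-1B measured by AlphaLISA bead assay after 16 h compound exposure of THP-1 cells; compounds (final up to 57.5 uM) added 1 h before LPS (250 ng/mL) and ATP (1.25 mM) stimulation; lower signal means less secretion.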
* hit, by the source's call; ? = inconclusive; / = no result shown; ! = not confirmed by another sample. The list is not random: actives were taken first. Their share in the collection is about 18%. Unless noted, calls follow the shape of the dose curve; as a rule, active = well fitted curve in the direction sought with a large enough effect; inconclusive = small, poorly fitted or top-dose-only effect, or another doubt; inactive = no such curve, though single readings can be large; an effect the other way counts as inactive or inconclusive. % is scaled to controls: 0 for no effect and ±100 for the full control effect.

SMILES	Six1-Eya2 blk	TDP1 cell noCPT	TDP1 block	TDP1 cell CPT	CtBP-E1A blk	IL-1B inflam inh
CS(=O)(=O)N(CC(=O)NCCSCc1c(F)cccc1Cl)c1ccc2c(c1)OCO2	-2	-28%	6%	-9%	2	-21
COc1cccc(Nc2ncc3nc(CCc4ccccc4)c(=O)n(C[C@H]4CCCO4)c3n2)c1	/	?	/	-15%	/	/
Oc1ccc(Br)cc1-c1ccnn1-c1ccccc1	-1	10µM*	4%	21µM*	-6	-1
CCOC(=O)N1CCN(C(=O)c2cc(-c3ccc(F)cc3)[nH]c2C)CC1	-2	21µM*	6%	?	-4	-10
COc1cc(Br)cc(/C=C/c2ccc3cccc(O)c3n2)c1OC	-1	?	/	?	-2	2
COc1cccc(CNC(=O)CNC(=S)N(Cc2ccccc2)Cc2ccccc2F)c1	-1	?	3%	?	0	?
Cc1ccc(F)cc1S(=O)(=O)NCc1ccc(N2CCN(C)CC2)cc1	5	?	0%	-8%	0	/
CCCCCN(C(=O)CSc1n[nH]c(-c2ccc(C)cc2)n1)c1c(N)n(CCCC)c(=O)[nH]c1=O	-2	-3%	0%	-8%	-5	-21
COc1ccc(CCNC(=O)c2cc3c(=O)n4cccc(C)c4nc3n(CC3CCCO3)c2=N)cc1 (stereo unspecified)	-1	10µM*	2%	3.3µM*	6	-11
COc1ccc(CNc2ncnc3nc[nH]c23)cc1	/	14µM*!	2%	14µM*	/	/
CCN(C[C@H]1N[C@@](Cc2ccccc2)(C(=O)OC)[C@H]2C(=O)N(Cc3ccccc3)C(=O)[C@@H]12)S(=O)(=O)c1ccc(F)cc1	-1	?	0%	18µM*	-3	-16
CCCCn1c(SCC(=O)Nc2nnc(CC)s2)nc2c1c(=O)n(C)c(=O)n2C	6	12µM*	0%	23µM*	0	1
CN(C)CCNc1ncnc2c1sc1nc(N3CCCC3)c3c(c12)CC(C)(C)OC3	-13	26µM*	6%	?	-23	-82*
Cc1c(C(=O)Nc2cc(S(=O)(=O)N3CCOCC3)ccc2N2CCOCC2)oc2ccccc12	-11	?	2%	18µM*	7	-8
C1CCC(CNc2c3c(nc4nnnn24)CCCC3)CC1	4	12µM*	6%	?	3	-9
Cc1c(C(=O)Nc2cccc(S(=O)(=O)N3CCCC3)c2)oc2ccccc12	-7	-28%	2%	?	-10	0
CC(=O)Nc1cc(-c2ccccc2)cn2c(-c3cccc(C(C)=O)c3)cnc12	-20	10µM*	/	15µM*	-12	-3
CC(=O)N1CCC2(CC1)CN(c1cccc(-c3ccccc3)c1)C2	/	?	/	-26%	/	/
Cc1ccc(N2CCN(C(=O)c3cc(S(=O)(=O)N4CCCCC4)c[nH]3)CC2)c(C)c1	/	16µM*	5%	16µM*	/	/
[2H]C(CCOS(N)(=O)=O)c1ccc(C(C)(C)C)cc1 (stereo unspecified)	1	21µM*	/	21µM*	7	18
COc1ccc(C2/C=C\CN(C(=O)C3CCCCC3)CC(=O)N2Cc2ccc(F)cc2)cc1 (stereo unspecified)	-3	?	5%	?	-8	-13
CCC(=O)Nc1ccc(N2CCCCC2)cc1	0	-7%	2%	?	0	-11
CCOc1cc(C2c3c(oc4ccc(F)cc4c3=O)C(=O)N2Cc2ccc(C)cc2)ccc1O (stereo unspecified)	/	?	0%	1.3µM*	/	/
Cn1c(=O)c2nc(-c3ccccc3)oc2c2ccccc21	-14	16µM*	-2%	-24%	-17	2
COc1ccccc1-c1csc(C(O)c2ccc(F)cc2)n1 (stereo unspecified)	0	?	/	?	8	-15
SMILES	Six1-Eya2 blk	TDP1 cell noCPT	TDP1 block	TDP1 cell CPT	CtBP-E1A blk	IL-1B inflam inh
O=C(NCc1cccs1)C1CCCN1C(=O)Nc1ccccc1 (stereo unspecified)	7	-2%	5%	-21%	-2	-15
Cc1ccc(C)c(OCC(=O)NCC(C)C)c1C	1	-27%	-3%	-18%	-16	-5
O=C(COC(=O)CCC(=O)c1ccc(F)cc1)NCCc1ccccc1	3	-9%	1%	-22%	2	18
O=C(NCCc1ccccc1)c1ccc(-c2cccnc2)c2ccoc12	-21	15µM*	/	?	?	-26
Cn1cccc1/C=N/NC(=O)c1cc(-c2cccs2)nc2ccccc12	?	5.8µM*	11%	8.2µM*	-3	21
Cc1cccc2cc(-c3nc(-c4cccs4)no3)c(=O)oc12	/	-20%	3%	-14%	/	/
Cn1c(=O)[nH]c(Nc2ccc(F)cc2)c([N+](=O)[O-])c1=O	-5	2%	-3%	-1%	-3	13
Cc1c(Cl)cccc1NC(=O)Nc1cnccn1	-5	-5%	-5%	-20%	-13	-11
COc1cccc(NC(=O)COC(=O)c2nc3nccc(C)n3n2)c1	1	0%	4%	6%	3	2
CC1CCCCN1C(=O)CSc1nnc(Cc2ccccc2)n1C (stereo unspecified)	-2	1%	-2%	1%	-2	7
O=C(Nc1nc(-c2ccccn2)cs1)c1ccc(-c2ccccc2F)o1	?	10µM*	1%	5.8µM*	-70*	94
CC1(c2nc3ccccc3[nH]2)CCC(=O)N1Cc1ccccn1 (stereo unspecified)	-11	9%	/	-1%	-13	24
CCCc1ccc(OCC(=O)Nc2cc(S(=O)(=O)CC)ccc2O)cc1	3	-2%	1%	4%	-9	10

High-throughput results as filed in PubChem BioAssay.
